Data taken from PubChem BioAssay AID1159580 (chemical genetic matrix, 2015).
Screen size: about 5,500 compounds; about 2,000 (36%) were called active. Inconclusive results (about 18%) are left out. Rule as the data show it: active = normalized growth mostly below about 0.91 (no sharp cut-off); inconclusive = no clear call, values can overlap the other calls; inactive = mostly above about 0.92. The list shows a part of the results.

Experiment: chemical genetic growth profiling, strain panel (AID 1159580);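 also: tested at 20 µM; growth read once vehicle control cultures reached saturation at 30 °C; 1 = growth at the plate median or of vehicle wells; lower values mean less growth of the strain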
Conditions: growth OD

Measured: normalized growth

CC(C)(Oc1ccc(CCNC(=O)c2ccc(Cl)cc2)cc1)C(=O)O
inactive: S. cerevisiae deletion strains, locus YJR075W, strain HOC1, hits give low values 1.02 | S. cerevisiae deletion strains, locus YKL009W, strain mrt4, hits give low values 1.02 | S. cerevisiae deletion strains, locus YKL068W, hits give low values 1.01 | S. cerevisiae deletion strains, locus YKL085W, strain MDH1 (second series), hits give low values 1.03 | S. cerevisiae deletion strains, locus YKL085W, strain MDH1, hits give low values 1.03 | S. cerevisiae deletion strains, locus YKL160W, strain elf1, hits give low values 0.961 | S. cerevisiae deletion strains, locus YKL190W, strain CNB1, hits give low values 1.01 | S. cerevisiae deletion strains, locus YKR001C, strain vps1, hits give low values 1.02 | S. cerevisiae deletion strains, locus YKR026C, strain gcn3, hits give low values 0.991 | S. cerevisiae deletion strains, locus YKR091W, strain srl3, hits give low values 0.996 | S. cerevisiae deletion strains, locus YLL001W, strain dnm1, hits give low values 0.975 | S. cerevisiae deletion strains, locus YLL026W, hits give low values 0.995 | S. cerevisiae deletion strains, locus YLL041C, strain sdh2, hits give low values 0.98 | S. cerevisiae deletion strains, locus YLR027C, strain aat2, hits give low values 0.977 | S. cerevisiae deletion strains, locus YLR039C, strain RIC1, hits give low values 1.03 | S. cerevisiae deletion strains, locus YLR058C, strain SHM2, hits give low values 1.01 | S. cerevisiae deletion strains, locus YLR102C, strain apc9, hits give low values 1.01 | S. cerevisiae deletion strains, locus YLR113W, strain HOG1, hits give low values 0.943 | S. cerevisiae deletion strains, locus YLR221C, strain rsa3, hits give low values 0.997 | S. cerevisiae deletion strains, locus YLR258W, strain gsy2, hits give low values 0.972 | S. cerevisiae deletion strains, locus YLR262C, strain YPT6 (second series), hits give low values 1.01 | S. cerevisiae deletion strains, locus YLR262C, strain YPT6, hits give low values 1.02 | S. cerevisiae deletion strains, locus YLR268W, strain sec22, hits give low values 1.01 | S. cerevisiae deletion strains, locus YLR320W, strain mms22, hits give low values 0.978 | S. cerevisiae deletion strains, locus YLR330W, strain CHS5, hits give low values 1.01 | S. cerevisiae deletion strains, locus YLR342W, strain FKS1 (second series), hits give low values 1.05 | S. cerevisiae deletion strains, locus YLR342W, strain FKS1, hits give low values 0.978 | S. cerevisiae deletion strains, locus YLR357W, strain rsc2, hits give low values 0.951 | S. cerevisiae deletion strains, locus YLR370C, strain arc18, hits give low values 0.983 | S. cerevisiae deletion strains, locus YLR371W, strain rom2, hits give low values 1.02 | S. cerevisiae deletion strains, locus YLR384C, strain iki3, hits give low values 0.972 | S. cerevisiae deletion strains, locus YLR418C, strain cdc73, hits give low values 1.06 | S. cerevisiae deletion strains, locus YML016C, strain PPZ1, hits give low values 1.02 | S. cerevisiae deletion strains, locus YML032C, strain rad52, hits give low values 1.01 | S. cerevisiae deletion strains, locus YML120C, strain ndi1, hits give low values 1.03 | S. cerevisiae deletion strains, locus YML124C, strain tub3, hits give low values 1.01 | S. cerevisiae deletion strains, locus YMR058W, strain fet3, hits give low values 0.995 | S. cerevisiae deletion strains, locus YMR078C, strain ctf18, hits give low values 1.01 | S. cerevisiae deletion strains, locus YMR125W, strain sto1, hits give low values 0.986 | S. cerevisiae deletion strains, locus YMR129W, hits give low values 0.982 | S. cerevisiae deletion strains, locus YMR205C, strain PFK2, hits give low values 0.977 | S. cerevisiae deletion strains, locus YMR223W, strain ubp8, hits give low values 1.01 | S. cerevisiae deletion strains, locus YMR231W, strain pep5, hits give low values 0.994 | S. cerevisiae deletion strains, locus YMR307W, strain GAS1, hits give low values 1.04 | S. cerevisiae deletion strains, locus YNL067W, strain RPL9B, hits give low values 1.01 | S. cerevisiae deletion strains, locus YNL071W, strain lat1, hits give low values 0.994 | S. cerevisiae deletion strains, locus YNL128W, strain TEP1, hits give low values 1.04 | S. cerevisiae deletion strains, locus YNL153C, strain GIM3, hits give low values 1.02 | S. cerevisiae deletion strains, locus YNL183C, strain NPR1, hits give low values 0.937 | S. cerevisiae deletion strains, locus YNL209W, strain ssb2, hits give low values 0.98 | S. cerevisiae deletion strains, locus YNL233W, strain BNI4, hits give low values 1.01 | S. cerevisiae deletion strains, locus YNL248C, strain rpa49, hits give low values 0.986 | S. cerevisiae deletion strains, locus YNL250W, strain rad50, hits give low values 1.02 | S. cerevisiae deletion strains, locus YNL271C, strain bni1, hits give low values 1.02 | S. cerevisiae deletion strains, locus YNL298W, strain CLA4, hits give low values 1.02 | S. cerevisiae deletion strains, locus YNL307C, strain MCK1, hits give low values 1.03 | S. cerevisiae deletion strains, locus YNL322C, strain KRE1 (second series), hits give low values 0.978 | S. cerevisiae deletion strains, locus YNL322C, strain KRE1, hits give low values 1.01 | S. cerevisiae deletion strains, locus YNR049C, strain mso1, hits give low values 0.971 | S. cerevisiae deletion strains, locus YNR052C, strain pop2, hits give low values 1.01 | S. cerevisiae deletion strains, locus YOL006C, strain TOP1, hits give low values 1.04 | S. cerevisiae deletion strains, locus YOL012C, strain htz1 0.932 | S. cerevisiae deletion strains, locus YOL147C, strain pex11, hits give low values 1.01 | S. cerevisiae deletion strains, locus YOR001W, strain rrp6, hits give low values 1.01 | S. cerevisiae deletion strains, locus YOR061W, strain CKA2, hits give low values 1.02 | S. cerevisiae deletion strains, locus YOR069W, strain VPS5, hits give low values 1.01 | S. cerevisiae deletion strains, locus YOR070C, strain gyp1, hits give low values 0.993 | S. cerevisiae deletion strains, locus YOR080W, strain dia2, hits give low values 0.983 | S. cerevisiae deletion strains, locus YOR083W, strain WHI5, hits give low values 0.922 | S. cerevisiae deletion strains, locus YOR106W, strain vam3, hits give low values 0.982 | S. cerevisiae deletion strains, locus YOR136W, strain idh2, hits give low values 1.02 | S. cerevisiae deletion strains, locus YOR144C, strain elg1, hits give low values 1.02 | S. cerevisiae deletion strains, locus YOR184W, strain ser1, hits give low values 1.06 | S. cerevisiae deletion strains, locus YOR231W, strain MKK1, hits give low values 0.988 | S. cerevisiae deletion strains, locus YOR265W, strain rbl2, hits give low values 0.983 | S. cerevisiae deletion strains, locus YOR270C, strain vph1, hits give low values 1.03 | S. cerevisiae deletion strains, locus YOR290C, strain snf2, hits give low values 0.977 | S. cerevisiae deletion strains, locus YOR316C, strain cot1, hits give low values 1.03 | S. cerevisiae deletion strains, locus YPL051W, strain arl3, hits give low values 0.984 | S. cerevisiae deletion strains, locus YPL055C, strain LGE1, hits give low values 1 | S. cerevisiae deletion strains, locus YPL078C, strain atp4, hits give low values 0.971 | S. cerevisiae deletion strains, locus YPL106C, strain sse1, hits give low values 0.934 | S. cerevisiae deletion strains, locus YPL240C, strain hsp82, hits give low values 0.989 | S. cerevisiae deletion strains, locus YPL256C, strain CLN2, hits give low values 1 | S. cerevisiae deletion strains, locus YPR119W, strain clb2, hits give low values 1.01 | S. cerevisiae deletion strains, locus YPR141C, strain kar3, hits give low values 1.01 | S. cerevisiae deletion strains, locus YPR163C, strain tif3, hits give low values 1.02 | S. cerevisiae deletion strains, locus YPR167C, strain met16, hits give low values 1.03 | S. cerevisiae deletion strains, strain wtn01, hits give low values 1.02 | S. cerevisiae strains, strain wild type, hits give low values 1.02
